# Data: publication PMC7819943, “Rice protein-binding microarrays: a tool to detect cis-acting elements near promoter regions in rice”
# Over roughly 68,000 sequences, “fluorescence intensity (a.u.)” has its median near 9,100; the highest 2% begin near 16,000. Shown is part of a subset that was picked to be rich in the highest values.
# Biological target: OsWRKY34 (Oryza sativa, UniProt Q0JBA9 1-250)
# Assay: protein-binding microarray (RPBM); PBS, 2% BSA, 51.3 ng/ul salmon testes DNA, 50 uM zinc acetate, 200 nM TF, 25 C, 1 h; high values mean tight binding
# Conditions: protein: recombinant; tags: N-terminal polyhistidine and DsRed monomer fusion (pET32a); label: CyDye5-dUTP incorporated in the synthesized complementary strand; 3' TTTTT single-stranded linker to array surface; dsDNA, one strand shown
# How it was run: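 The binding signal for each feature is its fluorescence intensity in arbitrary units. An Axon 4000B scanner was used to read a custom Agilent array that had been made double-stranded with Cy5-dUTP primer extension, blocked with 2% BSA, incubated at 25 °C for 1 h with 200 nM protein in PBS, 2% BSA, salmon testes DNA and 50 µM zinc acetate, and washed. The protein was an N-terminal polyhistidine–DsRed transcription factor fusion from E. coli BL21-CodonPlus, purified on Ni–NTA.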
# OsWRKY34, sequence (Q0JBA9 entry or part of it): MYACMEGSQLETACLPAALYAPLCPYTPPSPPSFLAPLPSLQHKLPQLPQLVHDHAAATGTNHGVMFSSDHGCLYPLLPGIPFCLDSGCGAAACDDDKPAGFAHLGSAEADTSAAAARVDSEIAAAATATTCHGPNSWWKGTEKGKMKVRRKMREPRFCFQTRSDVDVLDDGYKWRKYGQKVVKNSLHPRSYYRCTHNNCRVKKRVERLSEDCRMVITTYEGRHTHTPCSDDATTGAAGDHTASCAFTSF
row,Sequence,binding signal
1,ATGCTGAATTGGGTTGGGCTGGGGAGGAATTATAGACTATCGGAGTCACCTAGTGCAG,17500 fluorescence intensity (a.u.)
2,TTTTTTTTTCCTTTTGCTGACATGCATTATGTTTTCTATTCGGAGTCACCTAGTGCAG,10000 fluorescence intensity (a.u.)
3,AATGGTCAAACGTTGGATAAAAAGTCAACGGCGTCATACACGGAGTCACCTAGTGCAG,14700 fluorescence intensity (a.u.)
4,GCTTCCTCGGCCTCGGGCCGCGTCTCCATGGTCGACTTGACGGAGTCACCTAGTGCAG,11200 fluorescence intensity (a.u.)
5,TTGGGTGGAGGATTTGGAATTTGACCGGTTGACTTAGGGTCGGAGTCACCTAGTGCAG,11900 fluorescence intensity (a.u.)
6,GGTCTTGTCTGTTGTGTTAGCCATTTGTACCAACTCATGACGGAGTCACCTAGTGCAG,12000 fluorescence intensity (a.u.)
7,GTGTTGTGGTTTACTGAATTGATGTTTGGCTTAAGTGATGCGGAGTCACCTAGTGCAG,11800 fluorescence intensity (a.u.)
8,AAATCCCCTTGTTACCGCGCGTTGTTTGGTTGTACCGCGCCGGAGTCACCTAGTGCAG,16600 fluorescence intensity (a.u.)
9,GTAAGTGTGTGTTCAGTGATGGCTATCGGTGGGTGGGTGGCGGAGTCACCTAGTGCAG,16600 fluorescence intensity (a.u.)
10,ATTCTATACTTTTGTTTCCCTATCATTTGACGCTTTACACCGGAGTCACCTAGTGCAG,10000 fluorescence intensity (a.u.)
11,TTTTTTTAAAATTTGCATGTTTTTTGGTCGTGTAAAATTTCGGAGTCACCTAGTGCAG,8290 fluorescence intensity (a.u.)
12,GCCCAGCCCAGGCCCACCTTATGTTTTGTTGCATCTCTACCGGAGTCACCTAGTGCAG,10700 fluorescence intensity (a.u.)
13,TCCCTTTTGAGTACCACTGCTGATATCTGGATGCCCGTCACGGAGTCACCTAGTGCAG,8080 fluorescence intensity (a.u.)
14,GCCGCGCCCGCGTCACCACCGCTACCGCCCGCGCGTCCCTCGGAGTCACCTAGTGCAG,8940 fluorescence intensity (a.u.)
15,GTCACTCCTACTCCCGCCACCACCGGCCCAATGGCGCCCCCGGAGTCACCTAGTGCAG,9660 fluorescence intensity (a.u.)
16,CCTCACATCTTCTTCTTCATCTCCCTGTCTCTGTCTCTGTCGGAGTCACCTAGTGCAG,13500 fluorescence intensity (a.u.)
17,GGGACCTAGGATGAACTTATTCCTTTCTGTTTCAACCATACGGAGTCACCTAGTGCAG,8370 fluorescence intensity (a.u.)
18,CCGTTGGCTTTTTTAAACATGTTTGACCGTTTATTTTATTCGGAGTCACCTAGTGCAG,14100 fluorescence intensity (a.u.)
19,AACTTTTTGATATACGCTCGATCATTCATCTTATTGAATACGGAGTCACCTAGTGCAG,8030 fluorescence intensity (a.u.)
20,AGGGAGCCTATTTTAATGTATGACACCGTTGACTTTTTTGCGGAGTCACCTAGTGCAG,19200 fluorescence intensity (a.u.)
21,CGTGTGACTGTTGCCGTGATGGTTTTGATGTTTGTTTTGGCGGAGTCACCTAGTGCAG,9180 fluorescence intensity (a.u.)
22,AAACATGTGCTAAAAAGTCAACGGTGTCAAATATTTCGAACGGAGTCACCTAGTGCAG,15600 fluorescence intensity (a.u.)
23,GTTTCATTGAGATGGTGTCGACGTGGCGGCGTTGACTTAGCGGAGTCACCTAGTGCAG,10700 fluorescence intensity (a.u.)

row,Sequence,binding signal
1,ATAAACATTGACTCGCCGGAGTAGTTTTGAAACGTTTGACCGGAGTCACCTAGTGCAG,9180 fluorescence intensity (a.u.)
2,CGCCTCGACGGGTTTGGATCTCGGGGTGGGATTAGAGGGGCGGAGTCACCTAGTGCAG,12900 fluorescence intensity (a.u.)
3,GATGCCATTTTTAAACAATTCCATGCCTTGTTTCCATTTCCGGAGTCACCTAGTGCAG,13400 fluorescence intensity (a.u.)
4,TTTGATTTTGGTCAAAGTCAAACTACTCTAAGTTTGACTACGGAGTCACCTAGTGCAG,13400 fluorescence intensity (a.u.)
5,CTAAATATTTGACGCCGTTGACTTTTTAAAACATGTTTGACGGAGTCACCTAGTGCAG,30500 fluorescence intensity (a.u.)
6,AAATGTGCTAAAAAGTCAACGGTGTCAAACATTTCGAAATCGGAGTCACCTAGTGCAG,16400 fluorescence intensity (a.u.)
7,CTGGGGAGGGCGACGGCGCAGTGCGGGGTGGACGGGAGCGCGGAGTCACCTAGTGCAG,8270 fluorescence intensity (a.u.)
8,CTACTTATCATCCATTTAAACATGCTACTAGTCATTCTTCCGGAGTCACCTAGTGCAG,10200 fluorescence intensity (a.u.)
9,CCGCCCTTAGACAGGCCCCGCCTCCGCCTCCGCGCCCACCCGGAGTCACCTAGTGCAG,27800 fluorescence intensity (a.u.)
10,TTGGTTAGTTGCCACTCTCTCTCGCCGTGACCCTTTTTTACGGAGTCACCTAGTGCAG,20600 fluorescence intensity (a.u.)
11,CACAGGGCATGAATTGATGAATAGGATGGCCATTTTTTTTCGGAGTCACCTAGTGCAG,65000 fluorescence intensity (a.u.)
12,AAGGCTTATCACTTCGATTTTTATTTTAGTCCTTGTACTTCGGAGTCACCTAGTGCAG,8460 fluorescence intensity (a.u.)
13,CGCTCCACATAGGCTAGGCCCATGTCCCTTAGAGGATCCTCGGAGTCACCTAGTGCAG,8380 fluorescence intensity (a.u.)
14,CGTGTGGTTGATTGTGTGTGCGAGCCGAATGCTGCCTACTCGGAGTCACCTAGTGCAG,9260 fluorescence intensity (a.u.)
15,TCGCGCGTGTCACTGGGTTTGGGTTGGGTCTCTCTCTCTCCGGAGTCACCTAGTGCAG,18400 fluorescence intensity (a.u.)
16,TCCGTATTTTAATTAACGACGTCGTTGACTTTTTAACCACCGGAGTCACCTAGTGCAG,24200 fluorescence intensity (a.u.)
17,GTGGGGTGGGTGAGCGGGATGCGGGGCTTAGGCGGGGAAGCGGAGTCACCTAGTGCAG,16500 fluorescence intensity (a.u.)
18,TCCTTTTCTTTTCTTTTATTTTTTTTTGTTTTTTCCCGTTCGGAGTCACCTAGTGCAG,8300 fluorescence intensity (a.u.)
19,TCTCCTCACCGGCCCCTCTTCCCCTTCGATTCTGGCGGCTCGGAGTCACCTAGTGCAG,8880 fluorescence intensity (a.u.)
20,CCTGATCGCCTCCTCCGCCACCGCCGTGTTCGATTCGTCTCGGAGTCACCTAGTGCAG,9670 fluorescence intensity (a.u.)
21,CTGCGCTCTCCATTGTTTTGTGTTGTGTTTGTTTGCAGTCCGGAGTCACCTAGTGCAG,17700 fluorescence intensity (a.u.)
22,TTGTTCTTTTTGGTCTGGTTTTTTTGTGGTTTCTTGATTGCGGAGTCACCTAGTGCAG,9010 fluorescence intensity (a.u.)
